PABP1 MLLE inh: inhibitors of microRNA-mediated deadenylation, human PABP1 MLLE binding; inhibition, % at 20 µM; actives 0.36% (n = 360,000); GST-MLLE / FITC-PAM2 fluorescence polarization; P11940; in the data active = inhibition above about 35%, passing the limit was not always enough;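 note: plate controls were DMSO wells with GST-MLLE for no effect and wells lacking GST-MLLE protein for full effect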
PABP polyA inh: PABP-poly(A) binding inhibition | actives 1% (n = 290,000) | inhibition, % at 35 µM | AID 2014 | PABP-poly(A) RNA binding, fluorescence polarization;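 note: calls also rest on retests at 20 µM and on dose response follow-up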
eIF4H FP inh: inhibitors of RNA binding by human eIF4H; actives 0.94% (n = 290,000); Q15056; eIF4H fluorescence polarization binding assay; inhibition, % at 35 µM;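 note: calls also rest on retests at 20 µM and on dose response follow-up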
PERK inhibitor: blocks human PERK kinase; actives 0.17% (n = 220,000); CHO PERK-DD fusion, SEAP luminescence translation reporter; Q9NZJ5; inhibition, % at 5.6 µM;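 active = inhibition above the mean inhibition of all tested compounds plus 3 SD, set separately per screening campaign, cut at about 2.9% in these data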;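 note: PERK kinase domain activated by AP20187 dimerizer at 100 nM; 0% = DMSO with dimerizer and 100% = rapamycin at 8.4 µM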
GRK2 aptamer HTS: human GRK2 inhibition via aptamer displacement; bead flow cytometry, FAM-aptamer displacement from GRK2; inhibition of aptamer binding, % at 10 µM; actives 0.59% (n = 330,000);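 active = inhibition of aptamer binding above 40%, roughly 3 SD of noise, on plates passing a quality check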;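 note: median bead fluorescence of bound FAM aptamer so fluorescent compounds give negative values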
GRK2 CP1: human GRK2 inhibition confirmation, cherry pick 1; shares compounds with GRK2 aptamer HTS; bead-bound GRK2, FAM-aptamer displacement, flow cytometry; aptamer displacement, % at 10 µM; actives 4% (n = 2,000);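 active = aptamer displacement above 40%, near three times the noise of non-fluorescent compounds, on plates passing quality checks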;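 note: negative values mostly reflect intrinsic compound fluorescence rather than true enhancement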
FAM quench CP1: quenches fluorescent RNA aptamer, GRK2 hit artifact. shares compounds with GRK2 aptamer HTS. Carboxyfluorescein RNA aptamer on beads, flow cytometry quenching; stronger effect = lower value. fluorescence response (% of DMSO), % at 10 µM. 2,000 tested, under 10 active. AID 504580;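 active = compounds that quench the bead-bound fluorescent RNA probe, cutting fluorescence to under half of the solvent control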;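 note: counterscreen run without GRK2 so only probe quenching by compound is measured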
GRK2 confirm 2: confirmation of human GRK2 inhibitors binding RNA aptamer site. shares compounds with GRK2 aptamer HTS. bead-bound GRK2, FAM-aptamer displacement, flow cytometry. inhibition of aptamer binding, % at 10 µM. 360 tested, under 10 active. AID 504782;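 active = inhibition of aptamer binding above 40%, about triple the noise seen with nonglowing compounds, on plates passing quality control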;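 note: negative values mostly come from compounds that fluoresce themselves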
FAM quench SP: counter-screen for GRK2 binding hits: quenchers of fluorescent RNA aptamer; shares compounds with GRK2 aptamer HTS; carboxyfluorescein RNA aptamer beads, flow cytometry quenching; stronger effect = lower value; fluorescence response vs DMSO, % at 10 µM; 360 tested, under 10 active;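 active = response vs DMSO under 50%, meaning signal dropped by over half, treated as fluorescence quencher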;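 note: labelled aptamer on streptavidin beads without GRK2 as a quench counter-screen; 100% = bead fluorescence of DMSO wells and lower means quenching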
* hit, by the source's call; x = no result shown. An excerpt weighted towards active compounds, which were near 1.9% of everything screened. Unless noted, the rule behind the calls is not given here.

SMILES	PABP1 MLLE inh	PABP polyA inh	eIF4H FP inh	PERK inhibitor	GRK2 aptamer HTS	GRK2 CP1	FAM quench CP1	others
CCOC(=O)c1ccccc1NC(=O)Cc1c(C(=O)O)n(C)c2ccccc12	10.9	7.8	-11.7	x	50.0*	-1.8	95.1
CC(/C=C/c1ccco1)=N\NC(=O)c1cccnc1	6.6	34.3	30.0	2.0	0.0	x	x
C/C(=N\NC(=O)c1cccc(F)c1)c1ccc(NC(=O)Cc2ccccc2)cc1	-0.8	6.9	3.3	x	0.0	x	x
COc1ccc(CC(=O)Nc2nc(-c3ccc(F)c(F)c3)cs2)cc1	-8.2	-1.8	4.9	x	92.0*	0.4	96.1
C=CCOC(=O)CSCC(NC(=O)OC(C)(C)C)C(=O)OCC (stereo not drawn)	28.6	-6.4	-5.9	1.4	86.0*	0.7	104.5
Nc1nc(-c2ccccn2)nc(N)c1Cc1ccccc1F	-1.1	29.9	3.4	-0.7	0.0	x	x
CCOc1ccc(CC(=O)NCc2ccc3c(c2)cc(C)n3C)cc1	18.2	12.2	46.4	0.5	0.0	-3.0	100.2
CCOC(=O)c1cnc2ccc(Br)cc2c1NCCO	-8.4	-3.8	-4.3	0.1	0.0	x	x
COc1ccc(NC(=O)C2CSC(C)(C)N2C=O)cc1 (stereo not drawn)	7.7	-1.5	-4.6	0.5	75.0*	-2.5	99.7
CCn1c(/C=C/Nc2ccccc2)[n+](CC)c2cc(Cl)c(Cl)cc21	-121.2	2.7	-5.3	0.4	0.0	x	x
O=C(CSc1nc2ccccc2[nH]1)Nc1ccc2c(c1)OCCO2	-38.1	0.9	3.9	-0.1	0.0	x	x	GRK2 confirm 2=-48.5;FAM quench SP=100.0
O=C(Cn1nnc(-c2ccccc2)n1)NCC(=O)Nc1ccc(F)c(F)c1F	-15.0	x	x	x	0.0	0.3	96.6
C1COCCNCCOCCOCCOCCN1	-2.6	-4.5	5.1	1.3	0.0	x	x
COc1cc(C2C(C#N)=C(N)Oc3c2ccc2ccccc32)ccc1OCC(=O)Nc1ccc(C)cc1 (stereo not drawn)	-4.8	-4.2	-14.8	0.3	0.0	1.0	94.5
COC(=O)CNC(=O)Cn1nc(C)c([N+](=O)[O-])c1C	-8.2	10.2	-1.4	-0.1	5.0	x	x
CC1=NN(c2cccc(C(=O)O)c2)C(=O)/C1=C\C=C/c1ccccc1	9.8	-9.8	-2.1	1.3	x	x	x
COc1cc(CNCc2cccs2)ccc1OCc1ccccc1	-6.9	20.7	23.0	-0.6	30.0	-2.0	103.2
COC(=O)c1ccc(CNC(=O)c2ccc(S(=O)(=O)N3CCCC(C)C3)cc2)cc1 (stereo not drawn)	-26.4	x	x	x	0.0	x	x
CC(NC(=O)c1ccccc1Br)C1CC2CCC1C2 (stereo not drawn)	17.7	x	x	x	0.0	x	x
N#Cc1ccccc1S(=O)(=O)N1CCN(CC(O)COc2ccccc2F)CC1 (stereo not drawn)	-8.7	13.3	4.1	x	54.0*	-0.6	100.6
CC(c1ccccc1)C1CC(=O)N(c2cc(Cl)ccn2)C1=O (stereo not drawn)	14.4	-5.5	-2.9	-1.0	3.0	x	x
CCCCCC(=O)N1C[C@@H](n2cc(-c3ccc(F)cc3)nn2)[C@H](O)C[C@@H]1c1ccc(OC)cc1	-1.6	x	x	x	x	x	x
COc1ccc(-c2cc(=O)c3ccc(O)cc3o2)cc1	23.0	x	x	x	x	x	x
COc1ccc(C)cc1NC(=O)c1ccc2c(c1)C(=O)N(Cc1ccncc1)C2=O	-22.3	x	x	x	79.0*	1.7	95.0
COc1ccc(S(=O)(=O)N2CCOCC2)cc1C(=O)NCC(c1ccco1)N1CCCC1 (stereo not drawn)	-3.3	x	x	x	2.0	x	x
CC(=O)c1cccc(NC(=O)CN2C(=O)NC3(CCCCCCC3)C2=O)c1	-26.8	-6.6	1.4	0.5	100.0*	-30.9	99.2
